Experimental data published in PubChem BioAssay.
The source made the active and inactive calls. Unless noted, the rule behind the calls is not given here.

What was measured:
[1] = HepG2 liver cancer cell viability effects, profiling panel, resazurin fluorescence, 24 h, PK04 Diversity Set (AID 1172); settings: higher = more signal
[2] = basal S. cerevisiae growth modulation, no modifier, primary screen, OD600, strain BY4716, 24 h, basal condition (AID 1173); settings: OD600, 24 h, higher = more signal, called active from +8 up or from −8 down
[3] = MM1S myeloma cell viability, profiling panel, resazurin fluorescence, basal, 24 h, PK04 Diversity Set (AID 1174); settings: higher = more signal, called active from +8 up or from −8 down;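 note: MM1S multiple myeloma cell line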
[4] = biological target: Dihydroorotate dehydrogenase (quinone), mitochondrial (Plasmodium falciparum (isolate 3D7)) (UniProt Q08210); assay: PfDHODH enzyme inhibitors, primary screen, biochemical, C-terminal His tag, absorbance 600 nm (AID 1175); settings: DCIP absorbance 600 nm, higher = more signal, called active from +8 up or from −8 down;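 note: recombinant parasite enzyme with a five histidine tag at its C terminus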
[5] = P. aeruginosa biofilm formation inhibitors, primary screen, strain PAO1, LB-PBS medium, absorbance 600 nm (AID 1176); settings: P. aeruginosa PAO1 growth/biofilm, A600, 12 h; higher = more signal
[6] = S. cerevisiae RM11-1a growth modifiers, primary screen, strain RM11-1a, OD600, basal, 24 h (AID 1177); settings: OD600, 24 h, higher = more signal, called active from +8 up or from −8 down;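 note: cultures grown under basal conditions with no added stressor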
[7] = E. coli acrAB mutant growth effects, primary screen, E. coli filamentation inducers, strain DRC39, OD650, 24 h (AID 1178); settings: higher = more signal, called active from +8 up or from −8 down;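 note: growth measured as culture turbidity by optical density at 650 nm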
[8] = E. coli acrAB mutant growth effects, primary screen, E. coli filamentation inducers, strain DRC39, OD650, 48 h (AID 1179);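 note: screen aims at cell division blockers that make cells filament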; settings: E. coli DRC39 delta-acrAB growth, higher = more signal, called active from +8 up or from −8 down
[9] = RPMI8226 myeloma cell viability, profiling panel, resazurin fluorescence, basal, 24 h, PK04 Diversity Set (AID 1180); settings: higher = more signal;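 note: RPMI8826 multiple myeloma cell line at 5000 cells per well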
[10] = biological target: E3 ubiquitin-protein ligase XIAP (Homo sapiens) (UniProt P98170); assay: XIAP binders, primary screen, biophysical, small-molecule microarray, fluorescence 635 nm (AID 1181); settings: small-molecule microarray binding, higher = more signal;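 note: score merges 667 nm emission and signal to noise over triplicate slides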
[11] = tested on: XIP peptide (Xip251-270) binding; assay: small-molecule binders of XIP peptide, primary screen, biochemical, small-molecule microarray, fluorescence 635/667 nm, 0.1 µg/mL protein (AID 1182); settings: fluorescent protein binding, 635 nm, higher = more signal, called active from +8 up or from −8 down
XIP peptide (Xip251-270) = assay: small-molecule binders of XIP peptide, primary screen, biochemical, small-molecule microarray, fluorescence 635/667 nm, 0.5 µg/mL protein (AID 1183); settings: small-molecule microarray binding, fluorescence 635 nm; higher = more signal
[12] = Plasmodium falciparum growth inhibition, primary screen, strain 3D7, DAPI fluorescence, 100 nL (AID 1184);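 note: parasites grown inside human red blood cells in medium with human serum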; settings: P. falciparum 3D7 growth, 3 d, higher = more signal
[13] = biological target: Homeobox protein Hox-A13 (Mus musculus) (UniProt Q62424); assay: inhibitors of HoxA13-DNA binding, primary screen, biochemical, fluorescence polarization, labeled oligonucleotide (AID 1185); settings: 15 min, higher = more signal, called active from +8 up or from −8 down
[14] = inhibitors of hydroxyurea-induced Chk1 phosphorylation, primary screen, imaging, HeLa, phospho-Chk1 antibody, percent positive cells (AID 1186); settings: hydroxyurea-induced phospho-Chk1 immunofluorescence imaging, higher = more signal
[15] = inhibitors of hydroxyurea-induced Chk1 phosphorylation, primary screen, imaging, HeLa, phospho-Chk1 nuclear intensity (AID 1187); settings: hydroxyurea-induced phospho-Chk1 immunofluorescence imaging, higher = more signal

Chain of E3 ubiquitin-protein ligase XIAP (Homo sapiens) (P98170 whole entry, looked up): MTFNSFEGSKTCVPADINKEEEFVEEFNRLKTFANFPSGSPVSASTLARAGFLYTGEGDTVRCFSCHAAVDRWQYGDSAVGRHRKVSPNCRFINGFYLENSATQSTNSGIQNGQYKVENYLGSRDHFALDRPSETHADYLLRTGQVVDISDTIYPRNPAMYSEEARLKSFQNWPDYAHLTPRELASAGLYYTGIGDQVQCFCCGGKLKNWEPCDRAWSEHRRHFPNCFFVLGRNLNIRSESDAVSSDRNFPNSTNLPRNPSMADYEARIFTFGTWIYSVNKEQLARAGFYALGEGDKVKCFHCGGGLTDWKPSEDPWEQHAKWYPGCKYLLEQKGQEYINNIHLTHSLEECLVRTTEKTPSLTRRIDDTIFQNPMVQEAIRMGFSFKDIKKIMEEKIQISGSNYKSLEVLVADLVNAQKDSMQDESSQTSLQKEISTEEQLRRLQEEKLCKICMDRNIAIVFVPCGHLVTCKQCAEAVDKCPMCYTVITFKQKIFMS
Chain of Homeobox protein Hox-A13 (Mus musculus) (Q62424 whole entry, looked up): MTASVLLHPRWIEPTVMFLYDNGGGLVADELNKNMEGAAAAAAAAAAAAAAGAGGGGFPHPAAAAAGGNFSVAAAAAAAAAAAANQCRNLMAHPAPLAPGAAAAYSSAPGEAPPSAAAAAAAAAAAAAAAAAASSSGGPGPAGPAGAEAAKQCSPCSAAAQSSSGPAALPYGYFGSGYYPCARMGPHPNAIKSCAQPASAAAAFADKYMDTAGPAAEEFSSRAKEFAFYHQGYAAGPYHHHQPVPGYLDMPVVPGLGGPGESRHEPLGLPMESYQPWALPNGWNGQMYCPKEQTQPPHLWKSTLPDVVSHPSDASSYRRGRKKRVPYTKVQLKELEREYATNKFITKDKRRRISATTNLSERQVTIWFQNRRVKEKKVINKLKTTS
Chain of Dihydroorotate dehydrogenase (quinone), mitochondrial (Plasmodium falciparum (isolate 3D7)) (Q08210 whole entry, looked up): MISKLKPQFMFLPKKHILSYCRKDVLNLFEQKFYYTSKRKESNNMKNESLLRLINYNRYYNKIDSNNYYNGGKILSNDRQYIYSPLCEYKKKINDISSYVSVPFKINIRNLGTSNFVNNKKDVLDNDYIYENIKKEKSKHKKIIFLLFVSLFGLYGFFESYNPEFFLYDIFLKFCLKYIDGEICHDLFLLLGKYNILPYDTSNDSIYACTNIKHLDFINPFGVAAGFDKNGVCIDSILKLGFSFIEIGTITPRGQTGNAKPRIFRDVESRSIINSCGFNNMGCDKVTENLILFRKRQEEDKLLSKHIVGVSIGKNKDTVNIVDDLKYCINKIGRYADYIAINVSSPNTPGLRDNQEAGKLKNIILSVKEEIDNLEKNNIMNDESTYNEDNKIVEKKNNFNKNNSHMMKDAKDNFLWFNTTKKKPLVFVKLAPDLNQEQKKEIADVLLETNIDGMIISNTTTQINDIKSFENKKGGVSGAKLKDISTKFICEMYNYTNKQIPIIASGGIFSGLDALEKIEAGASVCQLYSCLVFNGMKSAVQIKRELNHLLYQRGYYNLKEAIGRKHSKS

| SMILES | z-score [1] | z-score [2] | z-score [3] | composite z-score [4] | z-score [5] | z-score [6] | z-score [7] | z-score [8] | z-score [9] | composite z-score [10] | composite z-score [11] | composite z-score (XIP peptide (Xip251-270)) | z-score [12] | z-score [13] | z-score [14] | z-score [15] |
| --- | --- | --- | --- | --- | --- | --- | --- | --- | --- | --- | --- | --- | --- | --- | --- | --- |
| O=C1O[C@H](c2ccccc2)[C@H](c2ccccc2)N2[C@H]1[C@@H](C(=O)N1CCN(c3ncccn3)CC1)[C@]1(C(=O)Nc3ccc(C#CC4=CCCCC4)cc31)[C@H]2c1ccccc1OCCO | -0.476 | 1.4 (inactive) | -1.49 (inactive) | -0.0965 (inactive) | 1.78 (inactive) | 1.29 (inactive) | -0.873 (inactive) | -1.05 (inactive) | -1.77 | 0.0547 | 0.263 (inactive) | 0.938 | -2.09 | 1.87 (inactive) | 0.28 (inactive) | 0.188 (inactive) |
| O=C1C2C=CC(C(O)c3ccc(-c4ccccc4)s3)N(Nc3ccccc3)C2C(=O)N1c1ccccc1 (centres undefined) | 0.809 | -2.18 (inactive) | -0.171 (inactive) | 0.569 (inactive) | 0.282 (inactive) | 0.119 (inactive) | -0.172 (inactive) | 0.7 (inactive) | 0.428 | 0.59 | 0.57 (inactive) | 0.769 | -0.657 | -1.07 (inactive) | 0.484 (inactive) | 0.251 (inactive) |
| COC(=O)[C@@]1(Cc2ccc(F)cc2)[C@H]2c3cc(C(=O)N(C)C)n(Cc4cc(C)n(C)n4)c3C[C@H]2CN1C(=O)c1ccccc1 | -0.806 | -0.169 (inactive) | -0.943 (inactive) | -0.368 (inactive) | 0.495 (inactive) | -0.0352 (inactive) | -0.431 (inactive) | -0.851 (inactive) | -0.856 | 0.473 | 0.537 (inactive) | 0.801 | -0.358 | -1.42 (inactive) | 0.669 (inactive) | 0.333 (inactive) |
| COCCOC(=O)N1C(=O)[C@@]2(c3ccccc31)[C@H](C(=O)N1CCCCCCC1)[C@H]1C(=O)O[C@H](c3ccccc3)[C@H](c3ccccc3)N1[C@@H]2c1ccc(OCCO)cc1 | -0.329 | 1.79 (inactive) | -0.44 (inactive) | 1.15 (inactive) | 2.29 (inactive) | 2.47 (inactive) | -0.643 (inactive) | -0.623 (inactive) | -0.281 | 2.5 | 6.55 (inactive) | 0.992 | -2.03 | -15.8 (active) | -0.261 (inactive) | -0.268 (inactive) |
| CC(C)[C@@H](C(=O)O)n1cc(C2(O)CCCCC2)nn1 | 0.853 | -1.45 (inactive) | 0.979 (inactive) | -0.549 (inactive) | 0.313 (inactive) | -0.513 (inactive) | 0.738 (inactive) | -0.195 (inactive) | 0.354 | 0.0077 | 0.142 (inactive) | 0.297 | 0.564 | -0.619 (inactive) | -0.3 (inactive) | -0.12 (inactive) |
| NCCCCCNC(=O)[C@H]1C[C@H]2C(=O)N[C@@H](Cc3ccccc3)C(=O)N2[C@H]1c1cccc(OCCO)c1 | 0.391 | -1.84 (inactive) | 1.04 (inactive) | 0.884 (inactive) | 0.022 (inactive) | -0.439 (inactive) | -0.154 (inactive) | 0.496 (inactive) | 0.953 | -0.0599 | 1.51 (inactive) | 0.683 | -0.329 | -3.23 (inactive) | 0.0742 (inactive) | 0.304 (inactive) |
| C=CCNC(=O)[C@@H]1[C@H]2C(=O)O[C@H](c3ccccc3)[C@H](c3ccccc3)N2[C@H](c2ccc(OCCO)cc2)[C@@]12C(=O)N(C(=O)OCCOC)c1ccc(C#CCC(C(=O)OC)C(=O)OC)cc12 | -0.185 | 1.01 (inactive) | 0.351 (inactive) | -1.27 (inactive) | 2.85 (inactive) | 1.61 (inactive) | 0.854 (inactive) | -0.033 (inactive) | -1.24 | 0.284 | 1.33 (inactive) | 0.743 | -2.11 | -1.17 (inactive) | 0.053 (inactive) | 0.0115 (inactive) |
| CC(C)Cc1ccc(CN2CC[C@@H](N)C2)cc1 | 1.51 | -12.8 (active) | -1.49 (inactive) | 4.28 (inactive) | -0.271 (inactive) | -0.0782 (inactive) | 1.47 (inactive) | 0.611 (inactive) | -0.681 | -0.269 | 0.773 (inactive) | -0.0255 | -0.423 | -0.811 (inactive) | -0.939 (inactive) | -0.735 (inactive) |
| CCOc1ccc(N2C(=O)CSC2c2cccc([N+](=O)[O-])c2)cc1 (centres undefined) | 0.296 | 0.269 (inactive) | -0.0959 (inactive) | -0.274 (inactive) | -0.0902 (inactive) | 0.791 (inactive) | 0.754 (inactive) | 0.908 (inactive) | -0.0239 | -0.183 | 0.115 (inactive) | 0.193 | 0.268 | -0.0449 (inactive) | -0.139 (inactive) | -0.0398 (inactive) |
